Assay results from PubChem BioAssay (NCATS).
Results filed as inconclusive are left out. The source made the active and inactive calls. Calls come from the whole dose curve; as a rule, active = well fitted curve in the direction sought with a large enough effect; inconclusive = small, poorly fitted or top-dose-only effect, or another doubt; inactive = no such curve, though single readings can be large; an effect the other way counts as inactive or inconclusive.

Assays:
[1] = Quantitative High-Throughput drug screen in 47 multiple myeloma cell lines against the NCATS MIPE library collection: Delta47_JCRB cell viability assay (AID 1918925; note: potency is the fitted concentration of half-maximal effect; nearly all actives have a fitted effect of over 45% in size)
Method in brief: (§1)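 Relative luminescence from CellTiter-Glo served as the viability signal, referenced to DMSO-treated (100%) and cell-free medium (0%) controls. Treatment lasted 48 hours at 37C with 500 cells per well.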

[2] = Quantitative High-Throughput drug screen in 47 multiple myeloma cell lines against the NCATS MIPE library collection: AMO1_DSMZ cell viability assay (AID 1918927; note: nearly all actives have a fitted effect of over 30% in size; note: potency is the fitted concentration of half-maximal effect)
Method in brief: as §1

[3] = Quantitative High-Throughput drug screen in 47 multiple myeloma cell lines against the NCATS MIPE library collection: Karpas620_DSMZ cell viability assay (AID 1918959); note: nearly all actives have a fitted effect of over 30% in size; note: potency is the fitted concentration of half-maximal effect
Method in brief: (§2)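 Steps: seed 500 cells per well; pin-transfer MIPE 4.0 library; incubate 48 h at 37C, 5% CO2, humidified; add CellTiter-Glo, 5 min room temperature; read luminescence.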

[4] = Quantitative High-Throughput drug screen in 47 multiple myeloma cell lines against the NCATS MIPE library collection: KMM1_JCRB cell viability assay (AID 1918960); note: nearly all actives have a fitted effect of over 30% in size; note: potency is the fitted concentration of half-maximal effect
Method in brief: (§3)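 CellTiter-Glo luminescence after 48 h exposure gives viability, scaled between DMSO-only (100%) and media-only (0%) controls. Library compounds are pinned onto 500 myeloma cells per well, incubated at 37C with 5% CO2.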

[5] = Quantitative High-Throughput drug screen in 47 multiple myeloma cell lines against the NCATS MIPE library collection: KHM11_PLB cell viability assay (AID 1918962); note: nearly all actives have a fitted effect of over 35% in size; note: potency is the fitted concentration of half-maximal effect
Method in brief: as §2

[6] = Quantitative High-Throughput drug screen in 47 multiple myeloma cell lines against the NCATS MIPE library collection: JIM3_ECACC cell viability assay (AID 1918963; note: nearly all actives have a fitted effect of over 35% in size; note: potency is the fitted concentration of half-maximal effect)
Method in brief: as §2

[7] = Quantitative High-Throughput drug screen in 47 multiple myeloma cell lines against the NCATS MIPE library collection: JIM1_ECACC cell viability assay (AID 1918964; note: potency is the fitted concentration of half-maximal effect)
Method in brief: as §1

[8] = Quantitative High-Throughput drug screen in 47 multiple myeloma cell lines against the NCATS MIPE library collection: INA6_PLB cell viability assay (AID 1918965; note: nearly all actives have a fitted effect of over 55% in size; note: potency is the fitted concentration of half-maximal effect)
Method in brief: (§4)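 CellTiter-Glo luminescence (ATP) after 48 h compound exposure, 37C/5% CO2; 500 cells/well; MIPE 4.0 approved/investigational drugs pinned in; DMSO = 100%, media only = 0% viability.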

[9] = Quantitative High-Throughput drug screen in 47 multiple myeloma cell lines against the NCATS MIPE library collection: H1112_PLB cell viability assay (AID 1918967; note: nearly all actives have a fitted effect of over 30% in size; note: potency is the fitted concentration of half-maximal effect)
Method in brief: as §1

[10] = Quantitative High-Throughput drug screen in 47 multiple myeloma cell lines against the NCATS MIPE library collection: Karpas25_ECACC cell viability assay (AID 1918968; note: nearly all actives have a fitted effect of over 35% in size; note: potency is the fitted concentration of half-maximal effect)
Method in brief: as §1

[11] = Quantitative High-Throughput drug screen in 47 multiple myeloma cell lines against the NCATS MIPE library collection: KMS27_JCRB cell viability assay (AID 1918970); conditions: KMS27 myeloma cells, CellTiter-Glo ATP viability, 48 h; viability (% of DMSO): at 45.8 µM (top of the series); note: nearly all actives have a fitted effect of over 30% in size; note: potency is the fitted concentration of half-maximal effect
Method in brief: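 Myeloma cells (500 per well) were exposed to MIPE 4.0 compounds for 48 h at 37 °C, 5% CO2; viability was read as ATP luminescence with CellTiter-Glo, normalized to DMSO-only (100%) and media-only (0%) wells.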

[12] = Quantitative High-Throughput drug screen in 47 multiple myeloma cell lines against the NCATS MIPE library collection: KMS12BM_JCRB cell viability assay (AID 1918971); note: nearly all actives have a fitted effect of over 35% in size; note: potency is the fitted concentration of half-maximal effect
Method in brief: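 Viability readout: CellTiter-Glo luminescence following 5 min room-temperature incubation with reagent. Prior exposure: 48 h, 37C, humidified 5% CO2, 500 cells per well.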

[13] = Quantitative High-Throughput drug screen in 47 multiple myeloma cell lines against the NCATS MIPE library collection: KMS12PE_JCRB cell viability assay (AID 1918972); note: nearly all actives have a fitted effect of over 30% in size; note: potency is the fitted concentration of half-maximal effect
Method in brief: as §4

[14] = Quantitative High-Throughput drug screen in 47 multiple myeloma cell lines against the NCATS MIPE library collection: KMS20_JCRB cell viability assay (AID 1918973); note: nearly all actives have a fitted effect of over 45% in size; note: potency is the fitted concentration of half-maximal effect
Method in brief: as §1

[15] = Quantitative High-Throughput drug screen in 47 multiple myeloma cell lines against the NCATS MIPE library collection: EJM_DSMZ cell viability assay (AID 1918926; note: nearly all actives have a fitted effect of over 30% in size; note: potency is the fitted concentration of half-maximal effect)
Method in brief: as §1

[16] = Quantitative High-Throughput drug screen in 47 multiple myeloma cell lines against the NCATS MIPE library collection: ARD_JJKsccE7 cell viability assay (AID 1918929)
Method in brief: as §1

[17] = Quantitative High-Throughput drug screen in 47 multiple myeloma cell lines against the NCATS MIPE library collection: JJN3_DSMZ cell viability assay (AID 1918966; note: nearly all actives have a fitted effect of over 50% in size; note: potency is the fitted concentration of half-maximal effect)
Method in brief: as §1

[18] = Quantitative High-Throughput drug screen in 47 multiple myeloma cell lines against the NCATS MIPE library collection: ARP1_JJKsccF8 cell viability assay (AID 1918928; note: nearly all actives have a fitted effect of over 40% in size; note: potency is the fitted concentration of half-maximal effect)
Method in brief: as §3

[19] = Quantitative High-Throughput drug screen in 47 multiple myeloma cell lines against the NCATS MIPE library collection: Karpas417_ECACC cell viability assay (AID 1918961); conditions: Karpas417 myeloma viability, CellTiter-Glo ATP luminescence, 48 h; viability (% of DMSO): at 45.8 µM (top of the series); note: potency is the fitted concentration of half-maximal effect
Method in brief: as §4

Measured: Potency

Nc1[nH]nc2nnc(-c3c(-c4ccccc4)nn4ccccc34)cc12
active: [1] 4.69 µM | [2] 1.66 µM | [3] 16.6 µM | [4] 4.69 µM | [5] 10.5 µM | [6] 9.35 µM | [7] 3.32 µM | [8] 1.05 µM | [9] 4.18 µM | [10] 1.66 µM | [11] 1.87 µM | [13] 2.35 µM | [14] 2.09 µM
inactive: [12]

COc1cc(N2CCN(C)CC2)ccc1Nc1nc(N)c(C(=O)c2c(Cl)cccc2Cl)s1
active: [15] 23.5 µM | [2] 18.7 µM | [4] 18.7 µM | [11] 23.5 µM | [13] 23.5 µM

CC1C(=O)OC2C(O)C34C5CC(C(C)(C)C)C36C(OC(=O)C6O)OC4(C(=O)O5)C12O (centres undefined)
not listed: [1] | [2] | [5] | [12] | [14] | [18] | [19]
inactive: all other assays above

C[C@H](CCC(=O)O)[C@H]1CC[C@H]2[C@H]3[C@@H](CC[C@]12C)[C@@]1(C)CC[C@@H](O)C[C@H]1C[C@@H]3O
active: [18] 1.48 µM | [11] 20.9 µM
inactive: [15] | [6] | [8] | [12]

COc1ccc(-c2ccc3ncc4c(c3c2)n(-c2ccc(N3CCNCC3)c(C(F)(F)F)c2)c(=O)n4C)cn1
active: [15] 0.0332 µM | [3] 0.0833 µM | [17] 0.0066 µM | [9] 0.0935 µM | [12] 0.332 µM | [14] 0.0066 µM

Cc1cc(OCCCS(C)(=O)=O)cc(C)c1-c1cccc(COc2ccc3c(c2)OC[C@H]3CC(=O)O)c1
active: [3] 5.9 µM | [6] 14.8 µM | [17] 11.8 µM | [12] 13.2 µM | [13] 5.26 µM
inactive: [15] | [16] | [7]

COC(=O)N1CCN(Cc2cccc(NC(=O)Nc3ccc(C)nc3)c2F)CC1
active: [19] 0.0047 µM | [12] 20.9 µM
inactive: [15] | [18] | [16] | [3] | [4] | [5] | [7] | [11] | [13]

COc1ccc2ccc(=O)oc2c1CC=C(C)C
inactive: [6] | [14]
active: [15] 1.48 µM | [2] 13.2 µM | [18] 8.33 µM | [3] 16.6 µM | [17] 11.8 µM | [10] 20.9 µM | [11] 18.7 µM | [13] 20.9 µM

CN1C(=O)C[C@H](C(=O)N[C@@H](Cc2cnc[nH]2)C(=O)N2CCC[C@@H]2C(N)=O)NC1=O
active: [12] 16.6 µM
inactive: [15] | [16] | [3] | [5] | [13]

CCN1C[C@H](C)n2c(c(O)c3c(=O)n(Cc4ccc(F)c(Cl)c4)nc(C(=O)NC)c32)C1=O
active: [3] 0.0066 µM
not listed: [1] | [12] | [14] | [17] | [18] | [19]
inactive: all other assays above

COc1nccc(-c2c(-c3ccc(F)cc3)ncn2C2CCNCC2)n1
active: [8] 10.5 µM | [9] 1.66 µM | [12] 20.9 µM
inactive: [15] | [2] | [3] | [4] | [10] | [13] | [14]

Cc1cc(NC(=O)Nc2ccc(N(C)C)cc2)c2cc(F)cc(F)c2n1
active: [10] 3.72 µM | [13] 1.66 µM
inactive: [15] | [2] | [3] | [4] | [6] | [11]

CN(C)CCOc1ccc(C(=C(CCCl)c2ccccc2)c2ccccc2)cc1
active: [15] 18.7 µM | [17] 23.5 µM
inactive: [2] | [18] | [4] | [19] | [5] | [7] | [10] | [11] | [13]

Clc1ccc(COC(Cn2ccnc2)c2ccc(Cl)cc2Cl)c(Cl)c1 (centres undefined)
active: [15] 20.9 µM | [2] 23.5 µM | [18] 18.7 µM | [3] 20.9 µM | [4] 18.7 µM | [6] 20.9 µM | [7] 26.4 µM | [8] 20.9 µM | [9] 18.7 µM | [10] 18.7 µM | [13] 18.7 µM

CCN(CCO)CCCOc1ccc2c(Nc3cc(CC(=O)Nc4cccc(F)c4)[nH]n3)ncnc2c1
active: [2] 0.187 µM | [19] 0.469 µM | [8] 0.0743 µM | [11] 0.0083 µM | [12] 0.209 µM
inactive: [15] | [16] | [3] | [4] | [5] | [6] | [10] | [14]

N#Cc1ccc(Oc2ccc3c(c2)COB3O)cc1
inactive: [15]
active: [2] 20.9 µM | [4] 16.6 µM | [8] 20.9 µM | [11] 23.5 µM
